High-throughput results: PubChem BioAssay, several laboratories
Rv3671c inh = Rv3671c (M. tuberculosis) protease inhibition. P9WHR9. inhibition, % at 5.96 µM. 0.048% of 320,000 active; in the data active = inhibition above about 38%;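 also: extracellular domain of Rv3671c used as enzyme; 0% = enzyme with DMSO and 100% = no enzyme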
Target sequence (P9WHR9 whole entry, looked up, the tested form may be a part): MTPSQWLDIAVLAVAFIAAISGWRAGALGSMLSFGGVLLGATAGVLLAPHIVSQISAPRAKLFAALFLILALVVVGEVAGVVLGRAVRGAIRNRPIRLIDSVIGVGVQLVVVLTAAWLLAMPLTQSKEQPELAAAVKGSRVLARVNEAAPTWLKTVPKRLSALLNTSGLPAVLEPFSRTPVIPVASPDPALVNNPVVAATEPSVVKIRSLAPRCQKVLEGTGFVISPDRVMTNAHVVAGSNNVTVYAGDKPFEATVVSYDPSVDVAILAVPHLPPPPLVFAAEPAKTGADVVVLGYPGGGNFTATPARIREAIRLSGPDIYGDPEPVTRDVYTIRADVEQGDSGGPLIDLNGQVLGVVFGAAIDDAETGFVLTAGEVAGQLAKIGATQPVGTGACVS
Mtb UGM inh = inhibitors of M. tuberculosis UDP-galactopyranose mutase; P9WIQ1; 0.06% of 320,000 active; purified UGM, fluorescence polarization probe displacement; inhibition, % at 10 µM; AID 504406; in the data active = inhibition above about 10%, passing the limit was not always enough
Mtb FBA inh = inhibits M. tuberculosis FBA enzyme; purified M. tuberculosis FBA, fluorescence read-out; inhibition, % at 1 µM; 2.3% of 360,000 active;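 also: 0% = vehicle and 100% = reference inhibitor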
GDH-TPI counter-1 = counter-screen for M. tuberculosis FBA inhibitors: GDH-TPI coupled enzymes | GDH-TPI coupled enzyme counterscreen, NADH absorbance | inhibition, % at 4.8 µM | 1.2% of 360,000 active | AID 588335; in the data active = inhibition above about 30%;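 also: 0% = DMSO wells and 100% = wells lacking the enzyme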
Mtb bLac sens = beta-lactam sensitization of Mtb H37Rv | M. tuberculosis H37Rv growth with meropenem, percent inhibition | inhibition, % at 25 µM | 0.27% of 330,000 active; call rule not given here;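 also: growth measured after seven days incubation then overnight dye step; 0% = bacteria only wells and 100% = bacteria with antibiotic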
Mtb FBA inh conf = confirmation of M. tuberculosis fructose-bisphosphate aldolase inhibitors. shares compounds with Mtb FBA inh. purified M. tuberculosis FBA, fluorescence read-out. inhibition, % at 1 µM. 78% of 5,600 active. AID 651616;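 also: 0% = vehicle wells and 100% = reference inhibitor wells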
GDH-TPI counter-2 = GDH-TPI inhibition counter-screen for FBA inhibitors; shares compounds with Mtb FBA inh; GDH-TPI coupled enzyme counterscreen, fluorescence; inhibition, % at 1 µM; 81% of 5,600 active; AID 652141; in the data active = inhibition above about 10%
* marks the source's active call; other numbers are inactive results; . = no result given; + = active, no number. An excerpt weighted towards active compounds, which were near 3.5% of everything screened. Rule as the data show it, unless noted: active = inhibition above about 27%; inactive = the rest.

SMILES | Rv3671c inh | Mtb UGM inh | Mtb FBA inh | GDH-TPI counter-1 | Mtb bLac sens | Mtb FBA inh conf | GDH-TPI counter-2
COc1ccc(Cc2noc(CN3CCCN(Cc4ccc(F)cc4)CC3)n2)cc1OC | -1 | -1 | 59* | -3 | -5 | 58* | 40*
Cn1ccc(C(=O)NC(=S)Nc2ccc([N+](=O)[O-])cc2O)n1 | . | 4 | -5 | 11 | -7 | . | .
CCN(CC)c1ccc(-c2c(C#N)c(N)nc(OC)c2C#N)cc1 | -14 | -1 | 55* | 18 | 24 | 34* | 25*
CCCn1c(=O)c2c(C(=O)OCC)cc(-c3ccco3)nc2n(CCC)c1=O | . | . | 41* | 6 | . | 166* | 124*
Cc1cc(OCC(=O)NCCc2ccc(S(N)(=O)=O)cc2)c2c(C)cc(=O)oc2c1 | -5 | -1 | 67* | -6 | 4 | 120* | 97*
Nc1ccc2c(c1)nnn2-c1ccccc1 | -1 | 2 | 31* | -7 | 97 | 190* | 152*
O=C(COc1ccc(F)cc1)NCC1(N2CCCCC2)CCCCC1 | . | . | 5 | 7 | . | . | .
O=C(O)CCc1nn2c3ccccc3n(Cc3ccccc3F)c2nc1=O | 1 | 0 | 37* | 5 | -2 | 110* | 87*
COC(=O)c1cc2ccc(OC)cc2c2cc(OC)c(OC)cc12 | -6 | 0 | 62* | 25 | 11 | -5 | -6
COc1cc2nc(SCC(=O)NCCc3ccccc3)n(Cc3ccco3)c(=O)c2cc1OC | -2 | 3 | 0 | 2 | -2 | . | .
CCOC(=O)c1c(C)oc2ccc(OCC(=O)C(C)(C)C)cc12 | -3 | -2 | -2 | 3 | -6 | . | .
Cc1c(C)c2ccc(OCC(=O)N3CC[C@@]4(O)CCCC[C@H]4C3)c(C)c2oc1=O | 3 | 3 | 36* | 4 | -9 | 104* | 92*
CCOc1ccccc1Oc1c(C)oc2c(CN3CCN(CCO)CC3)c(O)ccc2c1=O | -3 | 4 | 80* | 15 | -3 | -11 | -8
COc1cccc(N2CC(=O)N(NC(=O)c3sc4nc(C)cc(C)c4c3N)CC2=O)c1 | 0 | 2 | 54* | 5 | -2 | + | 175*
Cn1c2ccccc2c(=O)c2cc(C#CC3(O)CCCCC3)ccc21 | -2 | 1 | 93* | 7 | . | -5 | -3
CCCC12CN3CCN(CC(C3)/C1=N\NC(=O)c1ccc(C(C)(C)C)cc1)C2 | 6 | -2 | 5 | -3 | 5 | . | .
Cc1cc(=O)oc2c(CN3CCCCC3)c(O)ccc12 | . | . | . | 16 | . | . | .
Cc1ccc2[nH]c3c(c2c1)CCCC3=O | -2 | -2 | 12 | 12 | 6 | . | .
CCC(C(=O)OCC(=O)N(C)c1c(N)n(Cc2ccccc2)c(=O)[nH]c1=O)c1ccccc1 (configuration not stated) | -3 | -1 | -2 | 10 | -12 | . | .
COc1ccc2nc(CC(C)(C)CC(=O)O)c[n+]([O-])c2c1 | 12 | -1 | 64* | 9 | -14 | + | +
C=CCNC(=O)c1ccc2nc(-c3ccccc3)c(-c3ccccc3)nc2c1 | -4 | 2 | 32* | 10 | 11 | + | 175*
CCC1CCCN1Cn1cnc2c([nH]c3ccc(C)cc32)c1=O (configuration not stated) | -6 | 1 | 41* | 11 | 0 | + | +
Cc1cn([C@H]2C[C@H](O)[C@@H](CNC/C=C/c3ccccc3[N+](=O)[O-])O2)c(=O)[nH]c1=O | . | . | -1 | 7 | . | . | .
CC1(C)Cc2c(C#N)c(N3CCN(C(=O)c4ccccc4)CC3)nc(Cc3ccccc3)c2CO1 | -6 | 1 | 2 | 4 | 75 | . | .
COC(=O)COc1ccc2cc(-c3ccc(OC)cc3)c(=O)oc2c1 | 3 | -1 | 44* | 17 | 99 | 188* | 171*
SMILES | Rv3671c inh | Mtb UGM inh | Mtb FBA inh | GDH-TPI counter-1 | Mtb bLac sens | Mtb FBA inh conf | GDH-TPI counter-2
CCOC(=O)c1cc2c(=O)n3ccccc3nc2n(Cc2ccco2)c1=NC(=O)c1ccc(OC)cc1OC | 0 | -1 | 104* | 16 | -6 | 91* | 88*
CCCOP(=O)(OCCC)c1nc(-c2ccccc2)oc1NCc1ccccc1 | 5 | -2 | 57* | 12 | -3 | 1 | -1
Cc1ccc(-c2ccc(/C=N/n3cnnc3)o2)cc1 | 0 | -1 | 2 | 25 | 94 | . | .
COC(=O)c1cccc(C23CC4(C2)[C@H](CN(Cc2cccnc2)[C@@H]4c2ccccc2)C3c2ccc(C(F)(F)F)cc2)c1 (some centres not stated) | -3 | 4 | . | . | -2 | . | .
C=CC(C)(O)CCCC(C)CCCC(C)CCCC(C)C (configuration not stated) | -10 | 2 | 0 | 5 | 0 | . | .
O=[N+]([O-])c1ccc(-c2csc(N/N=C/c3cccnc3)n2)cc1 | 1 | 4 | 4 | 6 | 5 | . | .
CCC(C)[C@H](NC(=O)[C@H](Cc1ccccc1)n1c(=O)[nH]c2ccccc2c1=O)C(=O)N1CCC[C@@H]1C(=O)O (some centres not stated) | 0 | 2 | 6 | -1 | -5 | . | .
O=S(=O)(Nc1nc2ccccc2nc1N1CCc2ccccc2C1)c1ccc(Cl)cc1 | -13 | 0 | 66* | 32* | 36 | + | +
Cn1nc(-c2ccccc2)c2cc(C(=O)O)sc21 | -3 | 3 | 49* | 8 | -3 | 1 | 0
COc1ccc(NC(=O)c2cc(S(=O)(=O)N3CCOCC3)ccc2C)cc1S(=O)(=O)N1CCOCC1 | 5 | 1 | -1 | -1 | -4 | . | .
O=C(CS(=O)(=O)c1ccc(Cl)cc1)Nc1nnc(-c2cccs2)o1 | 7 | 0 | 0 | -4 | 7 | . | .
CCc1ccccc1NC(=O)c1cnc2scc(C)n2c1=O | 1 | 1 | -1 | 1 | 8 | . | .
Cc1cccc(C2=NN(c3ccccc3)[C@@H](C(=O)N3CCOC3=O)[C@@H]2c2ccc(F)cc2)c1 | . | . | 21 | 0 | . | . | .
c1ccc(-c2cc3ccccc3[nH]2)cc1 | 9 | -3 | 60* | 5 | 100 | 114* | 93*
COc1cc(-c2cc3nc(NC4CCCCC4)ccn3n2)cc(OC)c1OC | . | . | 31* | 11 | . | -8 | -7
c1ccc2[nH]cnc2c1 | 5 | 2 | 5 | 16 | 1 | . | .
COc1ccc(-c2cc(C(=O)N3CCC4(CC3)OCCO4)c3ccccc3n2)cc1 | 4 | -2 | 110* | 21 | -1 | -1 | 1
Cc1ccc(Cn2ccc(NC(=O)c3cc(-c4ccc(Cl)cc4)on3)n2)cc1 | 5 | -1 | 2 | 6 | -6 | . | .
COCCNC(=O)CCc1c(C)nc2c(c(C)nn2-c2ccc(C)c(C)c2)c1C | 9 | -2 | 43* | -1 | -3 | 74* | 56*
COc1cc(Cl)ccc1OCc1cc(C(=O)NC(C)Cc2cccnc2)no1 (configuration not stated) | -1 | 3 | -4 | 5 | -13 | . | .
CN(C)CCCn1c2c3ccccc3ccc2c2oc(=O)c3ccccc3c21 | . | . | 27* | 6 | . | + | +
